PubChem BioAssay AID646 (Vanderbilt High Throughput Screening Facility, 2007)
Hit rate of the full screen: of about 1,900 compounds, about 15 (0.8%) were called active. No stated cut-off is given here; in the data, active means luminescence above about 3900; inactive means the rest. These entries were drawn from the full list.

molecular target: D(1A) dopamine receptor (Homo sapiens) (UniProt P21728); experiment: intrinsic activation of D1 CRE reporter – cell-based, HEK293 D1, CRE-luciferase, secondary assay 1, mechanism study for D1 allosteric modulator project, confirmation (AID 646); settings: no dopamine, at 10 µM, hits give high values
Sequence (P21728 whole entry, looked up): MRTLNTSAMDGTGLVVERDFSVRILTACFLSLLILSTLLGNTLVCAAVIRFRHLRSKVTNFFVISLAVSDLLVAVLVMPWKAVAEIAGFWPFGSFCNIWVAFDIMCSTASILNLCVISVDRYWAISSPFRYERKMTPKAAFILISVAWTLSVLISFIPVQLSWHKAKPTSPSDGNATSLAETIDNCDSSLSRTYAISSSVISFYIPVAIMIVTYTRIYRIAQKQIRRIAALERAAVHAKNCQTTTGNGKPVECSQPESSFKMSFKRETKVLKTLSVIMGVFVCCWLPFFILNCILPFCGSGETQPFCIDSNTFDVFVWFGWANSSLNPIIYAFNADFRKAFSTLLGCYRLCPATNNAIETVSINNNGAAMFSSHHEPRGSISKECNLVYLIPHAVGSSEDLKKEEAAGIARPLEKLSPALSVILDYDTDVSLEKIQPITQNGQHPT

luminescence, inactive:
CN(C)c1nc(N)nc(CSc2nnnn2-c2cccc3ccccc23)n1 792, CCn1nc(C(=O)OCC(=O)N2c3ccccc3CC2C)c2ccccc2c1=O (stereo unspecified) 1520, CCC(=O)NC(=Nc1nc2ccccc2s1)NC(=O)CC 1420, CCOC(=O)c1cc(C)sc1NC(=O)C1CCC1 2190, COc1nc(NCc2ccc(Cl)cc2)nc(OC)n1 1580, COc1ccc(-c2nnco2)cc1OC 1540, CCOc1ccc2c(c1)cc(CN(C(=O)CC)C1CCCCC1)c1nnnn12 1650, CCn1c(=N)c(S(=O)(=O)c2ccc(F)cc2)cc2c(=O)n3ccccc3nc21 1820, Cn1c(=O)c2[nH]c(NCC3CCCO3)nc2n(-c2ccccc2)c1=O (stereo unspecified) 1520, O=C(NCc1ccccn1)c1ccc2nc(-c3ccco3)c(-c3ccco3)nc2c1 2040, CCn1ncc(C2=NOC(C(=O)Nc3ccccc3C(=O)OC)C2)c1C (stereo unspecified) 1280, COc1ccc(S(=O)(=O)N(C)CC(=O)Nc2ccc3c(c2)OCCO3)cc1OC 1540, CCOc1ccc(-c2nnn(CC(=O)N3CCN(c4ccc(OC)cc4)CC3)n2)cc1OCC 1540, CCCS(=O)(=O)N1CCC(C(=O)NCCc2ccc(OC)c(OC)c2)CC1 1810, Cc1ccc(C2CC(c3cccc(C)c3)n3nc(N)nc3N2)cc1 (stereo unspecified) 1850, CCCn1c(=NC(C)=O)c(C(=O)OCC)cc2c(=O)n3ccccc3nc21 1630, COc1ccc(S(=O)(=O)Nc2ccc(S(=O)(=O)N3CCCCC3)cc2)cc1OC 1540, CCOC(=O)/C=c1\s/c(=C\c2ccccc2OC)c(=O)n1CC(=O)N1CCOCC1 1600, FC(F)(F)c1cc(-c2ccco2)nc(N2CCOCC2)n1 1540, Cc1ccc(S(=O)(=O)c2c(N)n(C)c3nc4ccccc4nc23)cc1 1580, CC(=O)c1ccc(Oc2cc(C)nc(-n3nc(C)cc3C)n2)cc1 1560, CCCCc1c(O)nc2n(c1=O)CCS2 1610, CCNc1nc(NCC)nc(N(C)n2cnnc2)n1 1760, CCCSc1nc2c(c(=O)[nH]c(=O)n2C)n1CCc1ccccc1 1480, CCOc1cccc(-n2nnnc2-c2ccc(OC)cc2)c1 1540, COc1ccc(Nc2cc(C)nc(-n3nc(C)cc3C)n2)cc1 1750
